# According to PubChem BioAssay (EPA / NIEHS):
# Records with an inconclusive call do not appear. Active and inactive are the calls of the source. Rule for the calls, unless noted: active = hit-call score of the fitted dose curve at least 0.9, where 1 is the maximum; inconclusive = response in the unintended direction; inactive = score below 0.9.
# How the values were obtained:
# [1] = target: human Retinoid X Receptor beta (RXRb), RXRB (gene 6257) (UniProt P28702); experiment: ATG_RXRb_TRANS: Attagene TRANS-FACTORIAL HepG2 Assay for human Retinoid X Receptor beta (RXRb) (AID 2283013)
# How it was run: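 Read-out: reporter mRNA induction via RT-PCR plus capillary electrophoresis fluorescence, analysed as signal increase relative to DMSO. Cells were human HepG2, transiently transfected with GAL4-UAS reporter constructs and chimeric receptor-Gal4 fusions, dosed for 24 h.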
# [2] = target: human Thyroid Receptor alpha (THRa1), THRA (gene 7067) (UniProt P10827); experiment: ATG_THRa1_TRANS: Attagene TRANS-FACTORIAL HepG2 Assay for human Thyroid Receptor alpha (THRa1) (AID 2283014)
# How it was run: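 HepG2 cells transiently transfected with multiplexed GAL4-UAS reporter units for exogenous chimeric THRa1-Gal4; reporter mRNA measured 24 h after dosing by RT-PCR, 6-FAM labelling, HpaI digestion and capillary electrophoresis. Gain-of-signal fitted versus DMSO baseline.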
# [3] = target: Retinoic acid receptor RXR-alpha (Homo sapiens) (UniProt P19793); experiment: ATG_RXRa_TRANS: Attagene TRANS-FACTORIAL HepG2 Assay for human Retinoid X Receptor alpha (RXRa) (AID 2283012)
# How it was run: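 Read-out: fluorescent reporter-transcript fragments quantified by capillary electrophoresis after RT-PCR. Transiently transfected HepG2 cells carrying GAL4-UAS reporters and NR-GAL4 chimeras were exposed to chemical for 24 h; activity scored as increase over DMSO.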
# [4] = read-out: E-selectin (Homo sapiens) (UniProt P16581); experiment: BSK_3C_Eselectin: BioMAP Diversity Plus: 3C Assay for Eselectin Biomarker Activity (AID 2283015; active = hit-call score of the fitted dose curve at least 0.9, where 1 is the maximum; inactive = score below 0.9;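 for outcome: cell surface E-selectin protein quantified by ELISA 24 h after dosing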); conditions: primary human endothelial cells (HUVEC); actives raise or lower the signal
# How it was run: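 Primary human umbilical vein endothelial cells (3C system) were dosed with chemical and cell-surface E-selectin measured by ELISA 24 h later. Bidirectional curve fitting used DMSO as negative control and baseline.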
# [5] = read-out: Interleukin-1 alpha (IL1a), IL1A (gene 3552); experiment: BSK_BE3C_IL1a: BioMAP Diversity Plus: BE3C Assay for Interleukin-1 alpha (IL1a) Biomarker Activity (AID 2283016; active = hit-call score of the fitted dose curve at least 0.9, where 1 is the maximum; inactive = score below 0.9); conditions: primary human bronchial epithelial cells; actives raise or lower the signal
# How it was run: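 ELISA read-out of IL-1a from human lung bronchial epithelial primary cells, 24 h post-dose. Gain or loss of signal fitted relative to DMSO negative control.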
# [6] = read-out: Monocyte Chemoattractant Protein-1 (MCP1), CCL2 (gene 6347); experiment: BSK_3C_MCP1: BioMAP Diversity Plus: 3C Assay for Monocyte Chemoattractant Protein-1 (MCP1) Biomarker Activity (AID 2283017; active = hit-call score of the fitted dose curve at least 0.9, where 1 is the maximum; inactive = score below 0.9); conditions: primary human endothelial cells (HUVEC); actives raise or lower the signal
# How it was run: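 Primary human umbilical vein endothelial cells (3C system) were exposed to test chemical for 24 h, after which MCP-1 was quantified by ELISA. Activity was fitted bidirectionally against DMSO as negative control and baseline.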
# [7] = read-out: Human Leukocyte Antigen - DR isotype (HLADR), HLA-DRA (gene 3122); experiment: BSK_3C_HLADR: BioMAP Diversity Plus: 3C Assay for Human Leukocyte Antigen - DR isotype (HLADR) Biomarker Activity (AID 2283019; active = hit-call score of the fitted dose curve at least 0.9, where 1 is the maximum; inactive = score below 0.9;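 for outcome: ELISA of cell-surface HLA-DR on HUVEC 24 h after dosing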); conditions: primary human endothelial cells (HUVEC); actives raise or lower the signal
# How it was run: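 Primary human umbilical vein endothelial cells (3C system) were dosed with compound and cell-surface HLA-DR was quantified by ELISA at 24 h. Activity was fitted bidirectionally against DMSO as negative control and baseline.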
# [8] = read-out: Interleukin-8 (IL8), CXCL8 (gene 3576); experiment: BSK_3C_IL8: BioMAP Diversity Plus: 3C Assay for Interleukin-8 (IL8) Biomarker Activity (AID 2283020; active = hit-call score of the fitted dose curve at least 0.9, where 1 is the maximum; inactive = score below 0.9); conditions: primary human endothelial cells (HUVEC); actives raise or lower the signal
# How it was run: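 HUVEC, 3C stimulation; 24 h compound exposure; IL-8 read by ELISA; gain or loss of signal fitted relative to DMSO control.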
# [9] = read-out: Monocyte Chemoattractant Protein-1 (MCP1), CCL2 (gene 6347); experiment: BSK_4H_MCP1: BioMAP Diversity Plus: 4H Assay for Monocyte Chemoattractant Protein-1 (MCP1) Biomarker Activity (AID 2283018; active = hit-call score of the fitted dose curve at least 0.9, where 1 is the maximum; inactive = score below 0.9); conditions: primary human endothelial cells (HUVEC); actives raise or lower the signal
# How it was run: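 HUVEC primary cells, 24 h post-dose, MCP-1 by ELISA. Gain or loss of signal fitted bidirectionally vs DMSO baseline. Cytotoxicity: SRB stain (0.1% after 10% TCA fixation), read 560 nm, parallel cultures.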
# E-selectin (Homo sapiens), sequence (P16581 whole entry, looked up): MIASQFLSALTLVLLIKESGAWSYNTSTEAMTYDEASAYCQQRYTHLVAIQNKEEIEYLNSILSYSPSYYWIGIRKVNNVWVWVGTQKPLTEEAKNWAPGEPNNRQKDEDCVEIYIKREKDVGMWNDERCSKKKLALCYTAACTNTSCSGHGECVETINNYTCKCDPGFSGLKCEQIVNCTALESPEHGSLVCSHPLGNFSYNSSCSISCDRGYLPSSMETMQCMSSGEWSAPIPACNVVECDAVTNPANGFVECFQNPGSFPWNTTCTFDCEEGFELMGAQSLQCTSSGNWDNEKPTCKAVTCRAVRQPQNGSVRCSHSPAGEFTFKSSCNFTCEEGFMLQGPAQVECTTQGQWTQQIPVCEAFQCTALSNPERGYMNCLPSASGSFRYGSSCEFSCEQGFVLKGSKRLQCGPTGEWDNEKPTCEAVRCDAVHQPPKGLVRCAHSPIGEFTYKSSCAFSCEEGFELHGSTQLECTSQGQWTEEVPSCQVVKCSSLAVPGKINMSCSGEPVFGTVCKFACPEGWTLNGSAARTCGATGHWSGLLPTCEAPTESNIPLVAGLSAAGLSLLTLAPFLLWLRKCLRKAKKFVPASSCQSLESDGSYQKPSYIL
# human Thyroid Receptor alpha (THRa1), THRA (gene 7067), sequence (P10827 whole entry, looked up, the tested form may be a part): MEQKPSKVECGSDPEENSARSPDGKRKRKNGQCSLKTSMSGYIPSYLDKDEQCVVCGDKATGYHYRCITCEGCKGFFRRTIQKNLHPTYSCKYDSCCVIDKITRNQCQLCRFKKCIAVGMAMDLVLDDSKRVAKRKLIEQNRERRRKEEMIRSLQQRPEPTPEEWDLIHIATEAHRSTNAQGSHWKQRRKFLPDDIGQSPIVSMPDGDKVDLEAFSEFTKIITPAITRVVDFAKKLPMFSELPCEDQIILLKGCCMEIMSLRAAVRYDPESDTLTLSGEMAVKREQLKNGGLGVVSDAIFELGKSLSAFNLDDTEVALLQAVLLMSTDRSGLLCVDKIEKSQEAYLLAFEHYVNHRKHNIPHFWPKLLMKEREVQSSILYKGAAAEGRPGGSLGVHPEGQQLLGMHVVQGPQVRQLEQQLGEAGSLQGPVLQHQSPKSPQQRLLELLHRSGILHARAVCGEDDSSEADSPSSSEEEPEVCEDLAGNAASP
# human Retinoid X Receptor beta (RXRb), RXRB (gene 6257), sequence (P28702 whole entry, looked up, the tested form may be a part): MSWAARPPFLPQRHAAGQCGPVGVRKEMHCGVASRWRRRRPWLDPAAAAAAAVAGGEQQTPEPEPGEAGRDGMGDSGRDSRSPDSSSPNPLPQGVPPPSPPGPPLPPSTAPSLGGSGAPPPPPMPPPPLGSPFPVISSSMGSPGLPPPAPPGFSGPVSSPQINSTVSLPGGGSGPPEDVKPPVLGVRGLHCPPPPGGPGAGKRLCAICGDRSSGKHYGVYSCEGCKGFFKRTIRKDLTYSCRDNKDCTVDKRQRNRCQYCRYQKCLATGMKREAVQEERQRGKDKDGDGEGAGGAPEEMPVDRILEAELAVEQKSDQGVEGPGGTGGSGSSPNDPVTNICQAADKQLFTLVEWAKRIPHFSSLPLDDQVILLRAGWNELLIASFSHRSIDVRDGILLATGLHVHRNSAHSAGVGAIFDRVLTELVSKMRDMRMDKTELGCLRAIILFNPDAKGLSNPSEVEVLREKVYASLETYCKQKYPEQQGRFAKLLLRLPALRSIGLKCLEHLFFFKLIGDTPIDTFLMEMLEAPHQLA
# Retinoic acid receptor RXR-alpha (Homo sapiens), sequence (P19793 whole entry, looked up, the tested form may be a part): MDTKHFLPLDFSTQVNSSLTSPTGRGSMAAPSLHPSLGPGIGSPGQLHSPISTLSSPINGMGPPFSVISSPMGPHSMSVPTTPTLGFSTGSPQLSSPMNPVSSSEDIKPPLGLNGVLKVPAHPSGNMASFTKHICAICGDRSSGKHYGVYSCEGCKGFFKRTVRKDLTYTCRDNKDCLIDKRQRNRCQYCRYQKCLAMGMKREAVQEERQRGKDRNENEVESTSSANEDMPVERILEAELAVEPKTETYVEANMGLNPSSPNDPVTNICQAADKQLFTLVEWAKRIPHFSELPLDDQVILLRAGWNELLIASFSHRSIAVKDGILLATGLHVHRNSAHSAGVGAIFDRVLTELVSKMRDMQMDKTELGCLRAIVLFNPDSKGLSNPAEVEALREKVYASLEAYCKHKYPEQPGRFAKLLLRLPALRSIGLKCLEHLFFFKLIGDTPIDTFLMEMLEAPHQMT
compound,measurement,setting,value
C=C(C)C1CC=C(C)C(=O)C1 (centres undefined),outcome,[1],inactive
C=CCCC(=O)/C=C/C1C(C)=CCCC1(C)C (centres undefined),AC50,[1],25.2 µM (active)
same,outcome,[2],inactive
C[N+](C)(C)CCCCCC[N+](C)(C)C,outcome,[1],inactive
C=COCCOCCOC=C,outcome,[1],inactive
CCOC(=O)[C@@H](C)Oc1ccc(Oc2nc3ccc(Cl)cc3o2)cc1,outcome,[1],inactive
CCCOCCO,outcome,[1],inactive
same,outcome,[2],inactive
O=C(Nc1ccc([N+](=O)[O-])cc1)Nc1ccc([N+](=O)[O-])cc1 (tested in a mixture with another compound),outcome,[1],inactive
NC(=S)NNC(N)=S,outcome,[1],inactive
C#CC(C)N(C)C(=O)Nc1ccc(Cl)cc1 (centres undefined),outcome,[1],inactive
same,outcome,[2],inactive
CN(C)CCOc1ccc(/C(=C(/CCCl)c2ccccc2)c2ccccc2)cc1,outcome,[1],inactive
same,outcome,[2],inactive
Cc1cc(S(=O)(=O)O)ccc1N=Nc1c(O)ccc2ccccc12,outcome,[1],inactive
same,outcome,[2],inactive
C=C[Si]1(C)O[Si](C)(C=C)O[Si](C)(C=C)O[Si](C)(C=C)O1 (centres undefined),AC50,[1],8 µM (active)
CCC(C)S (centres undefined),outcome,[1],inactive
CCC(Cl)C(Cl)C(Cl)CC(Cl)C(Cl)C(C)Cl (centres undefined),AC50,[1],16.4 µM (active)
O=C1CCCC=CCCCCCCCCCC1,AC50,[1],12.1 µM (active)
CCc1ccc(O)c(OC)c1,outcome,[1],inactive
CCCC(C)=O,outcome,[1],inactive
same,outcome,[2],inactive
CCCCC1CCC(O)CC1 (centres undefined),outcome,[1],inactive
Cc1cccc(Nc2ccccc2)c1,AC50,[1],28 µM (active)
same,outcome,[2],inactive
COC(=O)c1ccc([N+](=O)[O-])cc1,outcome,[1],inactive
CN(C)C(=O)Nc1ccc(Oc2ccc(Cl)cc2)cc1,outcome,[3],inactive
same,outcome,[2],inactive
same,AC50,[4],20 µM (active)
same,AC50,[5],3.97 µM (active)
same,AC50,[6],3.97 µM (active)
same,outcome,[7],inactive
same,outcome,[8],inactive
COC(CC(C)CCCC(C)(C)O)OC (centres undefined),outcome,[1],inactive
CN(C)c1cccc(O)c1,outcome,[1],inactive
CC(C)=CCCC(C)CCOC=O (centres undefined),outcome,[1],inactive
same,outcome,[2],inactive
CCCCCCC(C)(C)S,outcome,[1],inactive
CCCCCCCCCCCC(=O)OCC(O)CO (centres undefined),AC50,[1],100 µM (active)
CCCCCCCCCCCCN1CCCCCC1=O,outcome,[1],inactive
CC(C)CCCCCCc1ccc(OCCOCCO)cc1,outcome,[1],inactive
CCCCC(CC)C(=O)OC(C)C (centres undefined),outcome,[1],inactive
same,outcome,[2],inactive
C=C(C)C(=O)OCC(CC)(COC(=O)C(=C)C)COC(=O)C(=C)C,AC50,[4],26.3 µM (active)
same,outcome,[5],inactive
same,outcome,[6],inactive
same,AC50,[7],19.7 µM (active)
same,outcome,[8],inactive
c1ccc2cc(Nc3ccc(Nc4ccc5ccccc5c4)cc3)ccc2c1,outcome,[2],inactive
same,outcome,[4],inactive
same,AC50,[5],0.147 µM (active)
same,outcome,[6],inactive
same,outcome,[7],inactive
same,outcome,[8],inactive
CCCCCCCCCCCCCCCC(=O)OC/C=C(C)/C=C/C=C(C)/C=C/C1=C(C)CCCC1(C)C,outcome,[1],inactive
same,AC50,[4],14.3 µM (active)
same,outcome,[5],inactive
same,AC50,[6],3.97 µM (active)
same,AC50,[7],20 µM (active)
same,AC50,[8],1.13 µM (active)
CC=Cc1ccc(OCC)c(O)c1,outcome,[1],inactive
same,outcome,[2],inactive
same,outcome,[4],inactive
same,outcome,[5],inactive
same,outcome,[6],inactive
same,outcome,[7],inactive
same,outcome,[8],inactive
OCCOCCN1CCN(C2=Nc3ccccc3Sc3ccccc32)CC1,outcome,[2],inactive
CC(C)Nc1nc(N)nc(Cl)n1,outcome,[2],inactive
OCc1ccc(Cl)cc1Cl,outcome,[2],inactive
Oc1ccc2cc(SSc3ccc4cc(O)ccc4c3)ccc2c1,outcome,[1],inactive
same,outcome,[2],inactive
COC(C)(C)CC(C)=O,outcome,[1],inactive
same,outcome,[2],inactive
CC1(C)O[C@@H]2[C@@H](CO[C@@]3(COS(N)(=O)=O)OC(C)(C)O[C@@H]23)O1,outcome,[2],inactive
CCC1CCCCC1,outcome,[2],inactive
CC(C)c1ccccc1O,AC50,[1],75.5 µM (active)
same,outcome,[2],inactive
CCC(C)=O,outcome,[2],inactive
CSCCC=O,outcome,[1],inactive
same,outcome,[4],inactive
same,outcome,[5],inactive
same,outcome,[6],inactive
same,outcome,[7],inactive
same,outcome,[8],inactive
C=C(C)C(=O)OCCOCCOCCOC(=O)C(=C)C,outcome,[4],inactive
same,outcome,[5],inactive
same,outcome,[6],inactive
same,outcome,[9],inactive
same,outcome,[7],inactive
same,outcome,[8],inactive
CCOC(=O)C(C#N)=C(c1ccccc1)c1ccccc1,AC50,[1],26.6 µM (active)
same,outcome,[2],inactive
same,outcome,[4],inactive
same,outcome,[5],inactive
same,outcome,[6],inactive
same,outcome,[7],inactive
same,outcome,[8],inactive
CC/C=C\CCOC(=O)CC,outcome,[2],inactive
C[C@@H]1CCN(C(=O)[C@H](CCCN=C(N)N)NS(=O)(=O)c2cccc3c2NC[C@H](C)C3)[C@@H](C(=O)O)C1,outcome,[4],inactive
same,outcome,[5],inactive
same,outcome,[6],inactive
same,outcome,[9],inactive
same,outcome,[7],inactive
same,outcome,[8],inactive
COc1ccc(COC(C)=O)cc1,outcome,[2],inactive
CC=Cc1ccc(OC)c(OC)c1,outcome,[1],inactive
same,outcome,[2],inactive
